The record followed here is PubChem BioAssay (NCI).

Each structure is given as a SMILES string. About 83,000 compounds went through this panel and 20% of them were active in at least one assay; those are over-represented in the sample as a whole.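 The endpoint reported here, percent growth, reads 100 for growth as untreated, 0 for no net growth and -100 for all cells dead.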 Unmarked numbers belong to inactive results. Activity calls are given as the source filed them. How the source made its calls: active means growth percent below 10; inactive means the rest.

Among the test systems are SK-MEL-2 melanoma; EKVX NSCLC; SN12C renal; UO-31 renal; TK-10 renal; ACHN renal; CAKI-1 renal; A498 renal; CCRF-CEM leukemia; MOLT-4 leukemia; SR leukemia; RPMI-8226 leukemia; OVCAR-8 ovarian; OVCAR-5 ovarian; OVCAR-4 ovarian; SK-OV-3 ovarian; IGROV1 ovarian; OVCAR-3 ovarian; HS 578T breast; NCI/ADR-RES ovarian.
What all share (test): NCI-60 one-dose screen, 48 h (100 = growth as untreated, 0 = no growth, -100 = all killed)
Details in all cases: 10 µM

Regarding `OCC1OC(n2cnc3c(NCc4ccco4)ncnc32)C(O)C1O` (stereo unspecified), the growth in the assay with SK-MEL-2 melanoma was 76%; in the assay on EKVX NSCLC it was 65.3%; in the assay with SN12C renal, 7.6% (active); in the assay with UO-31 renal it was 20.4%; in the assay with TK-10 renal, 41.4%; in the assay with ACHN renal, 4.08% (active). In addition, the growth with CAKI-1 renal was 14.1%; in the assay with A498 renal it was 9.69% (active); with CCRF-CEM leukemia, 6.74% (active); in the assay with MOLT-4 leukemia, -4.64% (active); with SR leukemia it was 5.19% (active); in the assay on RPMI-8226 leukemia it was 50.8%. The growth in the assay on OVCAR-8 ovarian is 0.871% (active); with OVCAR-5 ovarian, 28.8%; in the assay with OVCAR-4 ovarian it was 23%; in the assay on SK-OV-3 ovarian it was -2.77% (active); in the assay with IGROV1 ovarian, -3.86% (active); with OVCAR-3 ovarian, -41.7% (active). In addition, the growth in the assay with HS 578T breast was 11.5%; in the assay with NCI/ADR-RES ovarian, 12.7%.

Consider `CC(=O)OC1C=CC(OC(C)=O)O1` (stereo unspecified), for which the growth is 88.9% in the assay on SK-MEL-2 melanoma; 99.3% with EKVX NSCLC; 89.8% with SN12C renal; 59.4% in the assay with UO-31 renal; 102% in the assay on TK-10 renal; 97.9% with ACHN renal. Besides, the growth is 89% in the assay on CAKI-1 renal; 81.3% with A498 renal; 76.6% with CCRF-CEM leukemia; 90% in the assay on MOLT-4 leukemia; 101% in the assay with SR leukemia; 92.4% with RPMI-8226 leukemia. The growth with OVCAR-8 ovarian is 94.2%; in the assay on OVCAR-5 ovarian, 101%; in the assay with OVCAR-4 ovarian it was 97.5%; with SK-OV-3 ovarian, 91.8%; in the assay with IGROV1 ovarian, 89.8%; with OVCAR-3 ovarian it was 102%. The figures for the growth in the assay with HS 578T breast and in the assay on NCI/ADR-RES ovarian were 87.4% and 99.2%, respectively.

As to `Cc1cc(=O)n2nnc3cc(C(F)(F)F)ccc3n12`, the growth with SK-MEL-2 melanoma is 99.2%; in the assay on EKVX NSCLC it was 107%; in the assay on SN12C renal, 106%; in the assay with UO-31 renal, 84%; in the assay with TK-10 renal, 93.6%; in the assay with ACHN renal, 108%. Besides, the growth with CAKI-1 renal is 113%; with A498 renal, 103%; in the assay on CCRF-CEM leukemia, 103%; with MOLT-4 leukemia, 91.3%; in the assay on SR leukemia, 104%; in the assay with RPMI-8226 leukemia, 107%. In addition, the growth in the assay on OVCAR-8 ovarian was 111%; in the assay with OVCAR-5 ovarian, 121%; in the assay with OVCAR-4 ovarian it was 116%; in the assay with OVCAR-3 ovarian, 114%; with HS 578T breast it was 117%; with NCI/ADR-RES ovarian it was 110%.

Consider `COc1ccc(/C(=N\N)C(=O)c2ccccc2)cc1` (tested in a mixture with another compound), for which the growth in the assay on SK-MEL-2 melanoma was 112%; in the assay on EKVX NSCLC, 91.4%; with SN12C renal it was 88.5%; with UO-31 renal, 81.1%; in the assay with TK-10 renal it was 108%; in the assay on ACHN renal it was 98.3%. Besides, the growth with CAKI-1 renal was 90.8%; in the assay with A498 renal it was 83.2%; in the assay with CCRF-CEM leukemia, 88.2%; with MOLT-4 leukemia, 80.4%; in the assay with SR leukemia it was 111%; with RPMI-8226 leukemia, 90%. Further, the growth was 103% in the assay on OVCAR-8 ovarian; 96.7% in the assay with OVCAR-5 ovarian; 95.9% with OVCAR-4 ovarian; 97.7% in the assay with SK-OV-3 ovarian; 107% with IGROV1 ovarian; 102% in the assay with OVCAR-3 ovarian. Moreover, the figures for the growth in the assay on HS 578T breast and with NCI/ADR-RES ovarian were 97.1% and 102%, respectively.

For `Cc1cc(C)nc(NS(=O)(=O)c2ccc(Nc3nc4nc(NCc5ccccc5)nc(-c5ccc(O)cc5)c4c(=O)[nH]3)cc2)n1`, the growth in the assay with SK-MEL-2 melanoma was 4.65% (active); with EKVX NSCLC, 26.7%; with SN12C renal it was 33.1%; in the assay on UO-31 renal, 10.9%; in the assay on TK-10 renal, 10.3%; in the assay with ACHN renal it was 15.6%. Besides, the growth is 33.1% in the assay with CAKI-1 renal; 42.5% in the assay on A498 renal; 19.6% with CCRF-CEM leukemia; -1.75% (active) in the assay with MOLT-4 leukemia; 26.5% in the assay on SR leukemia; 18.1% with RPMI-8226 leukemia. Also, the growth in the assay with OVCAR-8 ovarian is 49.5%; in the assay with OVCAR-5 ovarian it was 45.2%; in the assay on OVCAR-4 ovarian, 18.3%; with SK-OV-3 ovarian it was 35.2%; with OVCAR-3 ovarian, 34.2%; in the assay on HS 578T breast, 35.6%. The growth in the assay on NCI/ADR-RES ovarian was 20.3%.

For the compound `O=C1CSC(=S)N1/N=C/c1ccc(Cl)s1`, the growth in the assay on SK-MEL-2 melanoma is 98.6%; in the assay with EKVX NSCLC it was 101%; in the assay with SN12C renal, 95.8%; in the assay with UO-31 renal, 79.3%; with TK-10 renal, 118%; in the assay on ACHN renal, 98.4%. The growth in the assay with CAKI-1 renal was 100%; with A498 renal, 103%; in the assay on CCRF-CEM leukemia, 98.6%; in the assay with MOLT-4 leukemia it was 102%; in the assay with SR leukemia it was 98.2%; with RPMI-8226 leukemia, 97.4%. Further, the growth with OVCAR-8 ovarian was 106%; in the assay with OVCAR-5 ovarian, 97.6%; with OVCAR-4 ovarian, 119%; in the assay with SK-OV-3 ovarian, 92.6%; with IGROV1 ovarian, 100%; in the assay with OVCAR-3 ovarian, 104%. Further, the growth with HS 578T breast is 112%; in the assay on NCI/ADR-RES ovarian it was 97.5%.

For the compound `O=C(CCC(C(=O)c1ccccc1)c1ccccc1)c1ccccc1` (stereo unspecified), the growth in the assay with SK-MEL-2 melanoma is 45.4%; with EKVX NSCLC it was 76.2%; with SN12C renal, 79.7%; with UO-31 renal it was 72.1%; in the assay with TK-10 renal it was 102%; with ACHN renal, 72.2%. Also, the growth was 52% in the assay with CAKI-1 renal; 80.6% with A498 renal; 38.2% in the assay on CCRF-CEM leukemia; 46.2% with MOLT-4 leukemia; 25.5% in the assay on SR leukemia; 64.9% with RPMI-8226 leukemia. Further, the growth was 95.3% in the assay on OVCAR-8 ovarian; 88% with OVCAR-5 ovarian; 91.2% with OVCAR-4 ovarian; 74.3% in the assay with SK-OV-3 ovarian; 79.3% in the assay with IGROV1 ovarian; 72.3% in the assay on OVCAR-3 ovarian. The growth in the assay with NCI/ADR-RES ovarian is 38.3%.

On to `O=C(Nc1ccc(NS(=O)(=O)c2ccc(F)cc2)cc1)C12CC3CC(CC(C3)C1)C2`, for which the growth is 107% in the assay on SK-MEL-2 melanoma; 74.4% in the assay with EKVX NSCLC; 92.6% with SN12C renal; 75.1% with UO-31 renal; 96.7% with TK-10 renal; 102% in the assay on ACHN renal. The growth in the assay with CAKI-1 renal is 86%; in the assay on A498 renal, 90.8%; in the assay on CCRF-CEM leukemia it was 84.2%; in the assay on MOLT-4 leukemia, 77.7%; in the assay with SR leukemia it was 75.5%; in the assay on RPMI-8226 leukemia it was 89.3%. The growth was 94.7% with OVCAR-8 ovarian; 97.1% in the assay on OVCAR-5 ovarian; 99% in the assay with OVCAR-4 ovarian; 92.5% in the assay with SK-OV-3 ovarian; 102% in the assay with IGROV1 ovarian; 98.6% with OVCAR-3 ovarian. For the same compound, the growth in the assay with HS 578T breast is 94.4%; in the assay on NCI/ADR-RES ovarian, 85.5%.
